Laboratory results reported in PubChem BioAssay AID2578 (National Center for Advancing Translational Sciences (NCATS), 2010).
Calls of active or inactive are those of the source. Calls follow the shape of the dose curve; as a rule, active = well fitted curve in the direction sought with a large enough effect; inactive = no such curve, though single readings can be large or run the other way.

The compounds below were run against Alpha-galactosidase A (Homo sapiens) (UniProt P06280) (assay: qHTS Assay for Inhibitors and Activators of N370S glucocerebrosidase as a Potential Chaperone Treatment of Gaucher Disease: Alpha-Galactosidase Counterscreen). Conditions: purified enzyme, 4-MU-alpha-Gal fluorescence, 20 min; series mostly up to 57.5 µM.
Alpha-galactosidase A (Homo sapiens), sequence (P06280 whole entry, looked up): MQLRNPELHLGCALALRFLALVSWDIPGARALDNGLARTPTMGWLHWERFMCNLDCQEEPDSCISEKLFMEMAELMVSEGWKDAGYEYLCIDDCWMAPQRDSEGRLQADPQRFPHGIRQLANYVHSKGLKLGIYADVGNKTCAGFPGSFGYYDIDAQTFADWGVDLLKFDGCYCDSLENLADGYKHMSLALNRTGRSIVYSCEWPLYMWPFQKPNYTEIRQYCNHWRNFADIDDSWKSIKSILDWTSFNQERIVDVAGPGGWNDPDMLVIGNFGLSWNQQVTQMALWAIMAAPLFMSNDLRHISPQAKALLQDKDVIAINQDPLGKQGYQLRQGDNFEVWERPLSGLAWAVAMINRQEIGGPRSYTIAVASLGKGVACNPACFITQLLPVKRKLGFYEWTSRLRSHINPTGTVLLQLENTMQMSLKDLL
Description: NIH Chemical Genomics Center [NCGC] NIH Molecular Libraries Probe Production Centers Network [MLPCN] MLPCN Grant: MH086442-01 Assay Submitter (PI): Wei Zheng Glucocerebrosidase (GC) catalyzes the hydrolysis of beta-glucocerebroside to glucose and ceramide in lysosomes. Mutations in the glucocerebrosidase gene result in Gaucher disease, an autosomal recessive lysosomal storage disorder. Many of the mutations encountered in patients with Gaucher disease are missense alterations that may cause misfolding, decreased stability and/or mistrafficking of this lysosomal protein. […] These inhibitors include iminosugar analogs and three non-iminosugar inhibitors identified from a previous HTS of 62,000 compounds with the wild type recombinant enzyme. However, the enhancement of enzyme activity by the chaperone action of an enzyme inhibitor must be balanced against the direct inhibition of the enzyme. An enzyme activator could also function as a chaperone by binding to the enzyme and helping to correct its misfolding and mistrafficking. While activators for GC have not yet been identified, they may have better therapeutic potential than inhibitors. Therefore the discovery and development of chemical activators may provide a new strategy for the chaperone therapy. To characterize compound selectivity, selected hits from the primary screen were screened against purified alpha-galactosidase, a related sugar hydrolase. Alpha-galactosidase is a homodimeric glycoprotein that hydrolyzes the terminal alpha-galactosyl moieties from glycolipids and glycoproteins.
NCGC Assay Protocol Summary: This is a fluorogenic enzyme assay with 4-Methylumbelliferyl alpha-D-galactopyranoside as the substrate and human […] as the enzyme preparation. Upon the hydrolysis of this fluorogenic substrate, the resulting product, […]. 4-Methyllumbelliferone, can be excited at 365 nm and emits at 440 nm. This fluorescence which can be detected by a standard fluorescence plate reader. Data were normalized to the controls for basal activity (without enzyme) and 100% activity (with enzyme). In the AC50 values were determined from concentration-response data modeled with the standard Hill equation. Assay buffer: 50 mM citric acid (titrated with potassium phosphate to pH 4.5), 0.005% Tween-20, pH 4.5. (pH 4.5 is an optimal condition for this enzyme assay) 1536-well assay protocol for the human alpha-galactosidase: (1) Add 2 ul/well of enzyme (12 nM final) (2) Add 23 nL compounds in DMSO solution. The final titration was 0.7 nM to 77 uM. (3) Add 1 ul of substrate ([…]) (4) Incubate at room temperature for 20 min. (5) Add 2 ul stop solution (1M NaOH and 1M Glycine mixture, pH 10) (6) Detect the assay plate in a ViewLux plate reader (PerkinElmer) with Ex=365 nm and Em=440nm. Keywords: MLSMR, MLPCN, NIH Roadmap, qHTS, NCGC, : Alpha-galactosidase, Fabry Disease, pharmacological chaperone, chaperone therapy

SMILES | outcome
O=S(=O)(c1ccc(Cl)cc1)N1CCN(c2nc(-c3ccc(F)cc3)nc3cc(Cl)ccc23)CC1 | inactive
O=S(=O)(c1ccc(F)cc1)N1CCN(c2nc(-c3ccc(F)cc3)nc3cc(Cl)ccc23)CC1 | inactive
O=S(=O)(c1ccc(OC(F)(F)F)cc1)N1CCN(c2nc(-c3cccs3)nc3ccccc23)CC1 | inactive
CC(C)(C)c1ccc(S(=O)(=O)N2CCN(c3nc(-c4cccs4)nc4ccccc34)CC2)cc1 | inactive
O=S(=O)(c1ccc2c(c1)CCCC2)N1CCN(c2nc(-c3cccs3)nc3ccccc23)CC1 | inactive
O=[N+]([O-])c1ccc(S(=O)(=O)N2CCN(c3nc(-c4ccccc4)nc4ccccc34)CC2)cc1 | inactive
NS(=O)(=O)c1ccc(S(=O)(=O)N2CCN(c3nc(-c4cccs4)nc4ccccc34)CC2)cc1 | inactive
O=S(=O)(c1ccc(Cl)cc1)N1CCN(c2nc(-c3ccccc3)nc3ccccc23)CC1 | inactive
O=S(=O)(c1ccccc1Cl)N1CCN(c2nc(-c3ccccc3)nc3ccccc23)CC1 | inactive
N#Cc1ccc(S(=O)(=O)N2CCN(c3nc(-c4cccs4)nc4ccccc34)CC2)cc1 | inactive
CCOC(=O)c1ccc(S(=O)(=O)N2CCN(c3nc(-c4ccccc4)nc4ccccc34)CC2)cc1 | inactive
O=S(=O)(c1ccc(F)cc1)N1CCN(c2nc(-c3ccccc3)nc3ccccc23)CC1 | inactive
O=[N+]([O-])c1ccccc1S(=O)(=O)N1CCN(c2nc(-c3ccccc3)nc3ccccc23)CC1 | inactive
O=S(=O)(c1ccccc1)N1CCN(c2nc(-c3cccs3)nc3ccccc23)CC1 | inactive
O=S(=O)(c1ccc(F)cc1)N1CCN(c2nc(-c3cccc(Br)c3)nc3ccccc23)CC1 | inactive
O=S(=O)(c1ccc(Cl)cc1)N1CCN(c2nc(-c3ccc(Cl)cc3)nc3ccccc23)CC1 | inactive
O=S(=O)(c1cccc(Cl)c1)N1CCN(c2nc(-c3cccs3)nc3ccccc23)CC1 | inactive
Cc1ccc(-c2nc(N3CCN(S(=O)(=O)c4ccc(F)cc4)CC3)c3ccc(Cl)cc3n2)cc1 | inactive
CC(=O)c1ccc(S(=O)(=O)N2CCN(c3nc(-c4cccs4)nc4ccccc34)CC2)cc1 | inactive
O=S(=O)(c1ccc(Cl)cc1)N1CCN(c2nc(-c3cccs3)nc3ccccc23)CC1 | inactive

SMILES | outcome
NS(=O)(=O)c1ccc(S(=O)(=O)N2CCN(c3nc(-c4ccccc4)nc4ccccc34)CC2)cc1 | inactive
O=S(=O)(c1ccc2c(c1)CCCC2)N1CCN(c2nc(-c3ccccc3)nc3ccccc23)CC1 | inactive
O=S(=O)(c1ccc(F)cc1)N1CCN(c2nc(-c3cccs3)nc3ccccc23)CC1 | inactive
N#Cc1ccc(S(=O)(=O)N2CCN(c3nc(-c4ccccc4)nc4ccccc34)CC2)cc1 | inactive
O=S(=O)(c1ccccc1F)N1CCN(c2nc(-c3cccs3)nc3ccccc23)CC1 | inactive
O=S(=O)(c1ccc(F)cc1)N1CCN(c2nc(-c3ccccc3)nc3cc(Cl)ccc23)CC1 | inactive
Cc1ccc(S(=O)(=O)N2CCN(c3nc(-c4ccccc4)nc4ccccc34)CC2)cc1 | inactive
CCOC(=O)c1ccc(S(=O)(=O)N2CCN(c3nc(-c4cccs4)nc4ccccc34)CC2)cc1 | inactive
CCOc1ccc(S(=O)(=O)N2CCN(c3nc(-c4ccccc4)nc4ccccc34)CC2)cc1 | inactive
S=C(NCCCc1cnc[nH]1)NCCCN(Cc1ccc(Cl)c(Cl)c1)c1ccc(Br)cn1 | inactive
O=S(=O)(c1cccc(C(F)(F)F)c1)N1CCN(c2nc(-c3cccs3)nc3cc(Cl)ccc23)CC1 | inactive
O=S(=O)(c1ccc(Br)cc1)N1CCN(c2nc(-c3ccccc3)nc3ccccc23)CC1 | inactive
O=S(=O)(c1ccc(Br)cc1)N1CCN(c2nc(-c3cccs3)nc3ccccc23)CC1 | inactive
Cc1ccc(S(=O)(=O)N2CCN(c3nc(-c4cccs4)nc4ccccc34)CC2)cc1 | inactive
O=S(=O)(c1cccc(C(F)(F)F)c1)N1CCN(c2nc(-c3cccs3)nc3ccccc23)CC1 | inactive
O=S(=O)(c1ccc(Cl)cc1)N1CCN(c2nc(-c3cccc(Br)c3)nc3ccccc23)CC1 | inactive
O=S(=O)(c1cccc(Br)c1)N1CCN(c2nc(-c3cccs3)nc3ccccc23)CC1 | inactive
O=S(=O)(c1ccccc1C(F)(F)F)N1CCN(c2nc(-c3cccs3)nc3ccccc23)CC1 | inactive
N#Cc1ccccc1S(=O)(=O)N1CCN(c2nc(-c3ccccc3)nc3ccccc23)CC1 | inactive
CC(=O)c1ccc(S(=O)(=O)N2CCN(c3nc(-c4ccccc4)nc4ccccc34)CC2)cc1 | inactive
